We go through six molecules from PubChem BioAssay.

A short description of test [1]: blockers of polyQ-driven CASP3 activation – cell-based (AID 1583). As to conditions: polyglutamine-induced caspase-3 activation, cell assay; stronger effect = higher value;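 tested at 10 µM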.
The nature of test [2]: yeast 75Q aggregation reduction – 75Q-TubU reporter (AID 1593). As to conditions: Yeast 75Q polyglutamine aggregation reporter.
Test [3] in a line: restoration of touch response, mutant HTT neurons – whole organism, C. elegans mechanosensory neurons, N-terminal huntingtin (AID 1599). As to conditions: C. elegans polyQ-huntingtin mechanosensory neurons, stronger effect = higher value.
Test [4] can be described thus: blockers of cytochrome c efflux from mitochondria – biochemical, purified mitochondria (AID 1603).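 Further: mouse liver mitochondria challenged with calcium chloride; signal normalized to the plate average as 100%.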 As to conditions: stronger effect = lower value.
Test [5] in a line: polyglutamine aggregate formation blockers (AID 1604). As to conditions: polyglutamine-induced protein aggregation inhibition assay; stronger effect = higher value; tested at 2.5 µM.
A short description of test [6]: rescue of PC12 cells from polyQ htt toxicity – LDH release (AID 1610). As to conditions: PC12 mutant huntingtin toxicity, final LDH at 4 uM, stronger effect = lower value.
The nature of test [7]: glutamate transport activators, MN-1 cells, MN-1 cell line (AID 1612).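 Further: tested at 1 µM final; 0% = mean of DMSO vehicle wells on each plate; positive means more glutamate uptake than control and negative means less.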 As to conditions: MN-1 motor neuron cells, stronger effect = higher value.
Test [8] can be described thus: GFP-Q80 aggregate reduction, neuronal-like cells, cell-based, NGF-treated PC12, GFPQ80 (AID 1614).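 Further: lower means fewer inclusions and 0 means no inclusions at all.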 As to conditions: PC12 NGF-treated GFP-polyQ80 inclusion reduction.
Test [9] is described as follows: 75Q-TubH aggregate inhibition, S. cerevisiae, yeast (AID 1616). As to conditions: S. cerevisiae 75Q-TubH polyglutamine aggregation suppression; stronger effect = higher value.
Test [10] can be described thus: P. berghei load reduction in hepatocytes – cell-based, HepG2, luciferase luminescence, HepG2 viability, primary screen (AID 624349).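 Further: 100% = mean of DMSO negative control wells on the same plate.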 As to conditions: P. berghei liver stage in HepG2, luciferase luminescence, concentration not given here; parasite load remaining: stronger effect = lower value; viability: measured here: HepG2 viability without parasites.
Test [11] is described as follows: EMT-state selective cytotoxicity in co-culture – imaging, PC-3E GFP, TEM4-18 mCherry, primary screen (AID 1345086;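 active means compounds killing one labelled cell type while sparing the other, by normalised counts and ratio limits, not self-fluorescent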;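 on all read-outs here: cells exposed to compound for 72 h before imaging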;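 on red/green cell ratio (normalised): normalised mesenchymal count divided by normalised epithelial count so high means epithelial killing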). As to conditions: PC-3E GFP / TEM4-18 mCherry co-culture, imaging cell counts, at 1 µM; for red/green cell ratio (normalised): actives lie on both sides, counts scaled to control wells, 1 = unselective.
A short description of test [12]: viability loss with induced miR-34 in A549 – imaging, A549 dox-inducible miR-34, nuclei and caspase counts, primary screen (AID 1347080;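 active means compounds whose cell count with miR-34 switched on is under 0.7 times the count with it off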). As to conditions: A549 miR-34 inducible, Hoechst nuclei count, 48 h.
For test [13], the target named is NAD(+) hydrolase SARM1 (Homo sapiens) (UniProt Q6SZW1). Kind of test: blocking NAD cleavage by SARM1 SAM-TIR – cell lysate, NAD-Glo luminescence (AID 1508614;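 active means compound whose remaining NAD level is above about 45 nM, limit read from the data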). As to conditions: SAM-TIR HEK293T lysate NADase, at 1 µM, stronger effect = higher value.
Sequence of NAD(+) hydrolase SARM1 (Homo sapiens) (Q6SZW1 whole entry, looked up, the tested form may be a part): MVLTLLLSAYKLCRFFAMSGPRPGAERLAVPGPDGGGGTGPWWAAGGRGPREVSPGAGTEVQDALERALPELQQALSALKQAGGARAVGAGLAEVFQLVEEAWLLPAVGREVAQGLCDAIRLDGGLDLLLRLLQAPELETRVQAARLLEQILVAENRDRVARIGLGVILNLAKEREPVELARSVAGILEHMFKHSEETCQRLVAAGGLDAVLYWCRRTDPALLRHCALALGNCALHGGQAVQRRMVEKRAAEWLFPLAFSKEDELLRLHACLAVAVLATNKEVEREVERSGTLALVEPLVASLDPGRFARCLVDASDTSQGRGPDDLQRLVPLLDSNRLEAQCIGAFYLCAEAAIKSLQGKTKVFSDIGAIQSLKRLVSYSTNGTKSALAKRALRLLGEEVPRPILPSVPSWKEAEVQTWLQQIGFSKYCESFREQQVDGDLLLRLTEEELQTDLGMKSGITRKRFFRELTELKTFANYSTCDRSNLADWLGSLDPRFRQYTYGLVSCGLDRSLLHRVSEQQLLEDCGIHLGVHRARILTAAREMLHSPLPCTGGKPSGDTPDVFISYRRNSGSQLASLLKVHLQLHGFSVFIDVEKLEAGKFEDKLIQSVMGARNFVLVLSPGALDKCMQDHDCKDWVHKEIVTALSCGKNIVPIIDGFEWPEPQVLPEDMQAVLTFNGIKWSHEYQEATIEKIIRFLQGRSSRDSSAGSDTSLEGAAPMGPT
Test [14] concerns the target Mitogen-activated protein kinase 7 (Homo sapiens) (UniProt Q13164). Kind of test: Gal4-ERK5 driven luciferase induction – cell-based, HTS, primary screen (AID 1508626;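 active means luciferase signal above three times the same-plate solvent-only control wells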;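 further: luciferase driven by Gal4-ERK5 fusion binding five Gal4 sites before minimal TATA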). As to conditions: HeLa Gal4-ERK5 transactivation, 18 h, at 5 µM, stronger effect = higher value.
Test [15] concerns Hepatitis C virus NS3 helicase. Kind of test: blockers of NS3h binding to ssDNA – biochemical, fluorescence polarization, LOPAC1280 library, primary screen (AID 687035; in the data active means inhibition above about 37%). As to conditions: Purified HCV NS3 helicase, Cy5-dT15 ssDNA binding fluorescence polarization; stronger effect = higher value; concentration not given here.
Test [16] can be described thus: compounds altering Cy5-DNA-NS3h complex signal – biochemical, LOPAC1280, artefact control for HCV NS3 helicase inhibitor project (AID 687037; call rule not given here). As to conditions: Cy5-DNA-NS3h complex fluorescence interference counterscreen.
[17] abbreviates: measured here: epithelial PC-3E GFP cell survival.
Setting [18] is: measured here: mesenchymal TEM4-18 mCherry cell survival.
Setting [19] is: stronger effect = lower value, cell number ratio, induced over uninduced.
[20] abbreviates: measured here: relative caspase fold change +Dox/-Dox.
[21] abbreviates: measured here: total cells with miR-34 induction, stronger effect = lower value.
Where [22] appears, read: measured here: total cells without miR-34 induction.

Values joined by “and” are separate entries in the source; they are usually repeats but may differ in a detail not shown here. Equal values may be shown once. Results filed as inconclusive are left out. For part of these data: Entries with a potency or affinity are not part of this list. Active and inactive are the calls of the source. Unless noted, no stated cut-off is given here; in the data, active means parasite load remaining mostly below about 12% (no sharp cut-off); inactive means mostly above about 10%.

Sequence of Mitogen-activated protein kinase 7 (Homo sapiens) (Q13164 whole entry, looked up, the tested form may be a part): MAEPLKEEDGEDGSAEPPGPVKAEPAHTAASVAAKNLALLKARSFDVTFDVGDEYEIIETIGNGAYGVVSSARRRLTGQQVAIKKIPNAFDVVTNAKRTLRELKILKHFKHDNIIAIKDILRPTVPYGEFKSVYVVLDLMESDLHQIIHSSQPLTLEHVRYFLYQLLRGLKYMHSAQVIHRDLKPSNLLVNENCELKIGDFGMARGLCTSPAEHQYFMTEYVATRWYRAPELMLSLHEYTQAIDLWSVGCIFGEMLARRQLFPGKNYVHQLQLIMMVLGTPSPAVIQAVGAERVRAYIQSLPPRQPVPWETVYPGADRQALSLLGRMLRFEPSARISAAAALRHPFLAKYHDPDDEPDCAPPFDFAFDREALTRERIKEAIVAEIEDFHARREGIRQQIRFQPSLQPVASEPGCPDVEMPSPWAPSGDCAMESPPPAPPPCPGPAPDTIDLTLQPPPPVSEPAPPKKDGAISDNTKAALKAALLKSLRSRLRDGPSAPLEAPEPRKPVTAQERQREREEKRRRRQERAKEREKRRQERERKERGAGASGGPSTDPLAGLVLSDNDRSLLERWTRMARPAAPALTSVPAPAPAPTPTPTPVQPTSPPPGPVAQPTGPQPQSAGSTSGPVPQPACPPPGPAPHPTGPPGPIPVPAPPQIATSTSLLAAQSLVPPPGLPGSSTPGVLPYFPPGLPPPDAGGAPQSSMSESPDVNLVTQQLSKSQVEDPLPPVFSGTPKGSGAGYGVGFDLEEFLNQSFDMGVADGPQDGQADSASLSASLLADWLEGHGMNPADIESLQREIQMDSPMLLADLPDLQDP

Regarding `CC(C)CC1C(=O)N2CCC[C@H]2C2(O)O[C@](NC(=O)C3C=C4c5cccc6[nH]c(Br)c(c56)C[C@H]4N(C)C3)(C(C)C)C(=O)N12` (some centres undefined), in test [1], the inhibition (usually the relative decrease from the control value, in per cent) came out at 2.51%. In test [2], the score came out at 1.5. For the same molecule, the rescue above control in [3] was found to be 6.29. For the same molecule, the cytochrome c release ratio in test [4] turned out to be 4.55. This molecule also had an inhibition of aggregation in test [5] of 72.4%. The same molecule yielded a normalised LDH release in [6] of 0.995. Further, the glutamate uptake change in test [7] is -22%. The molecule further registered an inclusion score in [8] of 2.5. The aggregation suppression score in test [9] was determined as 1.46. Moreover, the parasite load remaining in test [10] was 49.3% (inactive) and 20% (inactive). Moreover, the viability (as a rule, a read-out of living cells in per cent, often relative to untreated cells) in test [10] is 70.8% and 87%. Further, the red/green cell ratio (normalised) in test [11] is 1.32 (inactive). In addition, the normalised cell number in test [11] (setting [17]) is 0.91; in test [11] (setting [18]), 1.21. The fold change was 0.852 (inactive) in [12] (setting [19]) and 1.96 in [12] (setting [20]). Further, the results for the cell count in test [12] (setting [21]) and in test [12] (setting [22]) were 9430 and 11100, respectively.

Consider `CCOC(=O)Nc1nc2ccccc2[nH]1`, for which the parasite load remaining in test [10] is 62.9% (inactive). For the same molecule, the viability in [10] turned out to be 103%. Further, the red/green cell ratio (normalised) in [11] was 1.08 (inactive). Also, the normalised cell number in test [11] (setting [17]) was 0.9; in [11] (setting [18]), 0.97. Further, the fold change in test [12] (setting [19]) was 0.84 (inactive); in [12] (setting [20]), 2.72. Further, the cell count stood at 8540 in test [12] (setting [21]) and 10200 in test [12] (setting [22]). Moreover, the remaining NAD in test [13] was 10 nM (inactive). The luciferase signal in test [14] was 88 AU (inactive).

With `C[C@@H]1CC2C3C[C@H](F)C4=CC(=O)C=C[C@]4(C)[C@@]3(F)[C@@H](O)C[C@]2(C)[C@@]1(O)C(=O)COC(=O)C(C)(C)C` (some centres undefined), the inhibition in test [1] is -23.2%. In addition, the score in test [2] came to 1.34. In test [3], this molecule displayed a rescue above control of 16. The cytochrome c release ratio in test [4] was 0.82. In addition, the inhibition of aggregation in [5] amounted to 39.8%. In addition, the glutamate uptake change in test [7] is 27.8%. The molecule also had an inclusion score in test [8] of 2. The molecule further came in with an aggregation suppression score in test [9] of 1.12. Also, the parasite load remaining in test [10] is 119% (inactive) and 74% (inactive). Besides, the viability in test [10] was 76.5% and 90.1%. For the same molecule, the red/green cell ratio (normalised) in test [11] was 1.34 (inactive). The normalised cell number in [11] (setting [17]) came to 1; in [11] (setting [18]), 1.35. In addition, the fold change in test [12] (setting [19]) was 0.838 (inactive); in [12] (setting [20]), 1.19. Also, the figures for the cell count in test [12] (setting [21]) and in test [12] (setting [22]) were 6940 and 8290, respectively. The luciferase signal in test [14] is 20 AU (inactive).

With `CO/N=C(/C(=O)N[C@@H]1C(=O)N2C(C(=O)O)=C(COC(C)=O)CS[C@H]12)c1csc(N)n1`, the results for the inhibition in test [1] and in [15] were 6.49% and 6% (inactive), respectively. The molecule also came in with a score in [2] of 1.38. In test [3], this molecule came in with a rescue above control of 2.83. Also, the cytochrome c release ratio in [4] came to 1.43. The inhibition of aggregation in test [5] came to 86.2%. Besides, the normalised LDH release in [6] is 0.958. Moreover, in test [7], the glutamate uptake change is -17.6%. In [8], the inclusion score is 2. This molecule also came in with an aggregation suppression score in test [9] of 1.39. Further, the parasite load remaining in [10] is 84.7% (inactive) and 61.2% (inactive). The viability in [10] is 73.5% and 100%. Moreover, the fluorescence ratio (interference) in test [16] was 1 (inactive). In test [11], the red/green cell ratio (normalised) was 1.18 (inactive). For the same molecule, the figures for the normalised cell number in [11] (setting [17]) and in [11] (setting [18]) were 1.15 and 1.35, respectively. Besides, the fold change in test [12] (setting [19]) is 0.913 (inactive); in [12] (setting [20]) it was 1.26. For the same molecule, the results for the cell count in [12] (setting [21]) and in test [12] (setting [22]) were 11200 and 12300, respectively.

With `CCC1(C)OC(=O)N(C)C1=O` (centres undefined), in test [11], the red/green cell ratio (normalised) is 0.84 (inactive). The normalised cell number in test [11] (setting [17]) worked out at 1.08; in [11] (setting [18]), 0.91. Further, the values for the fold change in test [12] (setting [19]) and in [12] (setting [20]) were 0.92 (inactive) and 0.865, respectively. Besides, the cell count came out at 7860 in [12] (setting [21]) and 8540 in test [12] (setting [22]). For the same molecule, in test [13], the remaining NAD was 10 nM (inactive). Further, the luciferase signal in test [14] is 16 AU (inactive).

With `O=C(O)C1CSCN1` (centres undefined), the red/green cell ratio (normalised) in test [11] is 0.88 (inactive). For the same molecule, the normalised cell number was 1.25 in test [11] (setting [17]) and 1.1 in test [11] (setting [18]). Besides, the fold change in test [12] (setting [19]) was 0.957 (inactive); in [12] (setting [20]) it was 0.618. Further, the cell count stood at 9140 in [12] (setting [21]) and 9550 in test [12] (setting [22]). Further, the remaining NAD in [13] was 10 nM (inactive).
